Assay outcomes from PubChem BioAssay.
An excerpt weighted towards active compounds, which were near 7.6% of everything screened.
Giardia kill: kills Giardia lamblia; Giardia lamblia trophozoite viability; activity change, % at 7.66 µM, hits read low; hit rate 0.15% among 340,000; in the data active means activity change below about -80%; inconclusive means between about -30% and that limit;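 further: parasites exposed to compound for two days anaerobically before the ATP read; on the % scale 0 is the no-effect control and ±100 the full control effect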
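Trophozoites 100 cells/well + cpd; 48 hrs, 37 deg C, anaerobic. ATPLite 1-Step added, 15-30 min RT, luminescence read (ATP-based viability).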
ELG1 DNA repair: ELG1-dependent DNA repair inhibition; HEK293T ELG1-luciferase reporter, luminescence, 16 h; DNA damage induced by 5-fluorouridine; Potency, µM (titrated, usually from 46.1 µM), without a hit: at the highest dose activity change, negative = inhibition, usual class: inhibitors; hit rate 2.3% among 330,000; further: potency means the concentration at half of the fitted maximal effect; on the % scale 0 is the no-effect control and ±100 the full control effect; nearly all actives have a fitted effect of over 55% in size
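Overnight (16 hr) co-exposure of 2,000 cells/well to 5-fluorouridine and compound at 37 °C preceded detection. Luciferase was quantified via ONE-Glo luminescence; loss of signal denotes inhibition.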
BRCA1 expr act: increases BRCA1 expression | MCF7-BRCA1-FFLuc reporter, luminescence, 48 h; response scale: scaled: vehicle 0%, 10 µM genistein 100% | Potency, µM (highest dose often 46.1 µM), inactives show at the highest dose activation, usual class: activators | hit rate 1.1% among 380,000 | AID 624202; further: potency means the concentration at half of the fitted maximal effect; nearly all actives have a fitted effect of over 80% in size
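MCF7-BRCA1-FFLuc, 2000 cells/well; 2 h attach, 37 °C/5% CO2; compound 48 h; luciferase substrate 15 min; luminescence end-point. Norm. to genistein 10 microM max activation and DMSO; concentration-response curves fitted.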
RORgamma inh: blocks mouse ROR gamma transcriptional activity; P51450; hit rate 5.4% among 310,000; Potency, µM (highest dose often 53.6 µM), for inactives: top-dose activity change, negative = inhibition, usual class: inhibitors; Drosophila S2 Gal4-RORgamma UAS-luciferase reporter, 20 h; further: potency means the concentration at half of the fitted maximal effect; on the % scale 0 is the no-effect control and ±100 the full control effect; nearly all actives have a fitted effect of over 60% in size
Target sequence (P51450 whole entry, looked up, the tested form may be a part): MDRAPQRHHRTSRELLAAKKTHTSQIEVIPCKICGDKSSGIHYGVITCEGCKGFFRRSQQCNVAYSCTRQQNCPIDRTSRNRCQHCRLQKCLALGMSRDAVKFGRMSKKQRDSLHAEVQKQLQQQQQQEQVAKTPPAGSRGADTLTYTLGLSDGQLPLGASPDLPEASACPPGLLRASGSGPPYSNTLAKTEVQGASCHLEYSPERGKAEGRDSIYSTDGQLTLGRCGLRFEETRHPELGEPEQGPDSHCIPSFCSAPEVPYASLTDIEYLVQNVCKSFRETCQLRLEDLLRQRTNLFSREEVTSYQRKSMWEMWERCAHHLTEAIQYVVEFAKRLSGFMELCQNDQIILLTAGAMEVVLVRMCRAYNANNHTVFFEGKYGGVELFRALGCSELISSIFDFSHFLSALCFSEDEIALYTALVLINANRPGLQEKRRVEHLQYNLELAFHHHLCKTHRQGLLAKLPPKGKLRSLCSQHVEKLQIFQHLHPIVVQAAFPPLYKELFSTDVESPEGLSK
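Schneider cells (Drosophila), stable Gal4 DBD–ROR gamma + UAS-luc; 1 hr cmpd preincubation; Cu2+ induction 700 uM final; 20 hr ambient; luminescence.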
p53 reactivation: restores transcriptional activity of mutant p53. H1299 p53-A138V BP100-luciferase reporter, luminescence, 24 h. Potency, µM (top dose mostly 92.2 µM), for the others: at the top dose activity change, positive = activation, actives largely listed as activators. hit rate 0.063% among 320,000; further: potency means the concentration at half of the fitted maximal effect; % of control where 0% means no effect; nearly all actives have a fitted effect of over 45% in size
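p53-null H1299 cells stably carrying temperature-sensitive p53-A138V and a BP100-luciferase reporter were pinned with compounds (4-point, 1:5 series) and held 24 hrs at 37 deg C. Luminescence was read 10 min after detection reagent.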
Gal4-VP16 FLuc: inhibits Gal4-VP16 luciferase reporter, ROR gamma counter-screen; Potency, µM (series often up to 53.6 µM), inactives show top-dose activity, negative = inhibition, usual class: inhibitors; AID 2546; Drosophila S2 Gal4-VP16 UAS-luciferase, luminescence, 20 h; hit rate 3.5% among 310,000;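 further: Gal4-VP16 expression switched on by copper sulfate through the metallothionein promoter; potency means the concentration at half of the fitted maximal effect; on the % scale 0 is the no-effect control and ±100 the full control effect; nearly all actives have a fitted effect of over 50% in size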
Numbers without * were called inactive; ? = inconclusive; nt = not tested or not shown; [ ] = dose if it differs, or a comment. Unless noted, the call rests on the fitted dose curve; in most records, active means well fitted curve in the direction sought with a large enough effect; inconclusive means small, poorly fitted or top-dose-only effect, or another doubt; inactive means no such curve, though single readings can be large; an effect the other way counts as inactive or inconclusive.

SMILES | Giardia kill | ELG1 DNA repair | BRCA1 expr act | RORgamma inh | p53 reactivation | Gal4-VP16 FLuc
Cc1ccccc1NC(=O)c1cc2ccccn2n1 | -15 | ? | 0% | -74% | 8% | ?
CC(C)(C)c1ccc(/C=C/C(=O)N2CCCCC2)cc1 | -9 | ? | 7.1µM* | 30% | 18% | ?
O=c1oc2ccc(Cl)cc2nc1/C=C(\O)c1cccs1 | 5 | ? | ? | 8.9µM* | ? | 11µM*
CCOc1ccc(C(=O)c2ccccc2C(=O)O)cc1OCC | 13 | 2% | 0% | 2% | 1% | -9%
O=C(N/N=C/c1ccc(-c2ccc([N+](=O)[O-])cc2)o1)c1cccnc1 | 9 | 8% | -1% | 11µM* | 1% | 0%
Cc1cc(NCCC(C)C)n2nc(C)c(-c3ccccc3)c2n1 | -6 | ? | 0% | -81% | 16% | -12%
O=C(NC(=S)NCCN1CCOCC1)c1ccc(Cl)cc1Cl | -8 | ? | 7% | 4µM* | -1% | ?
N#Cc1ccc(-c2nc3cc(Cl)ccc3c(=O)n2O)cc1 | 14 | 12µM* | -57% | -77% | 4% | ?
Cc1ccccc1Nc1nc(-c2sc(NC(=O)c3cccc(Cl)c3)nc2C)cs1 | nt | 3% | nt | 13µM* | -3% | ?
COc1ccccc1N1CCN(S(=O)(=O)c2ccc3c(c2)CC(C)N3C(C)=O)CC1 (configuration not stated) | 10 | -9% | -13% | 37% | -1% | 18%
N#CNC(=Nc1cccc(C(F)(F)F)c1)SCc1ccc(C(=O)O)cc1 | 17 | -1% | 3% | 20% | -1% | -5%
COc1cc(OC)cc(C(=O)NC(=S)NCCc2ccccc2)c1 | -17 | 6% | 0% | 0.71µM* | 26% | 0.63µM*
COc1cc(C=CC(=O)c2ccccc2)cc(OC)c1OC | nt | nt | -60% | nt | nt | nt
Cc1cnc(NC(=O)c2ccc(F)c(S(=O)(=O)N3CCOCC3)c2)s1 | 11 | ? | -11% | nt | 8% | nt
CN1C(=O)/C(=C/c2cn(CC(=O)N3CCCCC3)c3ccccc23)c2ccccc21 | nt | 21µM* | nt | 7% | -11% | 1%
COc1cc(C(=O)NC(C)c2ccc(S(N)(=O)=O)cc2)ccc1OCC(=O)N1CCOCC1 (configuration not stated) | 0 | 0% | 0% | 13% | 15% | -6%
O=C(c1ccc(N2CCN(C(=O)c3ccc(F)cc3F)CC2)cc1)c1cccc(F)c1 | 21 | 15µM* | -21% | 31% | -6% | ?
c1ccc(-c2oc3ncnc(NCCCn4ccnc4)c3c2-c2ccccc2)cc1 | 3 | ? | -56% | 22µM* | -33% | ?
Cc1ccc(C(=O)N/N=C\c2sccc2C)cn1 | -18 | ? | ? | ? | 7% | ?
CCOCCCNC(=S)NCCNc1nc2ccc(C)cc2cc1C#N | 12 | -20% | -37% | ? | 4% | 7%
O=C(NC1CCCCCCC1)c1ccc(Br)cc1 | 0 | nt | ? | nt | nt | nt
Fc1cccc(NC(=S)NCc2ccccc2Cl)c1 | 5 | 0% | -33% | 7.1µM* | 3% | 11µM*
CCOC(=O)CCCCCC(=O)Nc1ccc2c(c1)C(=O)N([C@H](C)CO)C[C@H](C)[C@H](CN(C)C(=O)C1CCCCC1)OCCCC[C@@H](C)O2 | nt | nt | -17% | nt | nt | nt
Cc1ccc(OCC(=O)N/N=C/c2cccc3cccnc23)cc1 | -7 | -26% | -37% | 16µM* | -13% | ?
CC(C)c1c(C(=O)Nc2ccccc2)c(-c2ccccc2)c(-c2ccc(F)cc2)n1CC[C@@H](O)C[C@@H](O)CC(=O)O | nt | nt | nt | 47% | nt | -2%
SMILES | Giardia kill | ELG1 DNA repair | BRCA1 expr act | RORgamma inh | p53 reactivation | Gal4-VP16 FLuc
CCN(CC)c1ccc(/C=N/N2CCOCC2)cc1 | -23 | ? | 3.2µM* | 29% | nt | -4%[0.365 µM]
CCOC(=O)N1CCN(C(=O)COC(=O)CSc2ccc([N+](=O)[O-])cc2)CC1 | 7 | 15% | -20% | nt | 11% | nt
COC1=CC(=O)c2ccccc2C1=O | -16 | 18µM* | -88% | nt | -24% | nt
O=[N+]([O-])c1cccc(-c2n[nH]c(=S)n2Cc2ccccc2)c1 | -6 | 21% | -3% | 7.1µM* | -11% | ?
O=C1C=C(NCCc2cc(Br)c(O)c(Br)c2)C(=O)c2ncccc21 | -8 | nt | -95% | nt | nt | nt
O=C(COc1ccccc1[N+](=O)[O-])Nc1cccnc1 | -20 | ? | 5% | 0% | 25% | -6%
CC(C)(C)c1ccccc1NC(=O)Nc1nc(C(N)Cc2ccc(F)cc2)cs1 (configuration not stated) | nt | nt | 0% | nt | nt | nt
O=C(NC(=S)Nc1nc(-c2ccc([N+](=O)[O-])cc2)cs1)c1ccco1 | -9 | ? | 53% | 2.2µM* | ? | ?
Cc1ccc(S(=O)(=O)N(C)C)cc1NC(=S)N(CCC#N)Cc1cccnc1 | -17 | ? | 8% | -28% | -1% | ?
O=C(Nc1ccc(N2CCOCC2)cc1)C1CCN(C(=O)OCc2ccccc2)CC1 | -1 | -9% | 2.8µM* | 18% | 4% | 0%
O=C(CCS(=O)(=O)c1cc2c3c(c1)CCN3C(=O)CC2)Nc1cccc(Br)c1 | nt | nt | 3% | nt | nt | nt
CC1=NN(C(=O)COc2ccc(C)c(C)c2)C(O)(c2ccc(Cl)cc2)C1 (configuration not stated) | 12 | -2% | -3% | 7.1µM* | -3% | 16µM*
CCC(Sc1nc2c(sc3ccccc32)c(=O)n1CCc1ccc(OC)c(OC)c1)C(=O)N(CC)CC (configuration not stated) | nt | nt | 4% | nt | nt | nt
COCCN1CCN(C(=O)c2ccc3oc(CCCc4ccccc4)nc3c2)CC1 | -2 | -2% | 13µM* | -7% | -3% | 25%
Cc1csc(SCC(=O)Nc2cccc(C)c2C)n1 | -11 | 2% | -2% | nt | 3% | nt
Cc1nnc(SCC(=O)N2CC(=O)Nc3ccccc32)n1Cc1ccccc1 | -10 | 0% | 0% | 14% | -5% | -8%
O=C(Nc1nc(-c2ccccc2)cs1)c1ccco1 | -5 | ? | 7.1µM* | 26% | 9% | -2%
O=C(COC(=O)CNC(=O)c1ccccc1)NCCc1ccccc1 | 9 | -10% | -12% | 10µM* | 3% | 0%
